Sampled rows, rich in hits. Any-hit rate of the full collection: about 6.5%.
Autofluor 339: intrinsic fluorescence of library compounds, ex339/em460 – biochemical, MLSMR library, data from DPM-DC assay, artefact control, profiling panel | compound autofluorescence, ex339/em460 nm, NADH buffer; active compounds read high; 1 = no-compound wells, NADH background | fluorescence fold increase at 10 µM | 65,000 compounds, 5.5% hits | AID 709;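 active = at 10 µM, mean starting fluorescence two-fold or more over control wells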;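 also: signal is the first read of a kinetic run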
Spn PMK inh: blocks S. pneumoniae phosphomevalonate kinase | purified PMK, PK/LDH-coupled NADH absorbance 340 nm | inhibition, % at 10 µM | 65,000 compounds, 0.49% hits;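 active = top-ranked compounds by inhibition in the single 10 µM screen, taking a fixed number of the strongest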
NADH coupling: inhibition of NAD/NADH coupling enzymes, library profiling | coupled PK/LDH NADH assays, four targets | IC50, µM (top dose mostly 10 µM) | 65,000 compounds, 0.02% hits;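 active = single-dose screening hits from any of four coupled enzyme assays that gave an IC50 when retested across doses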;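 also: the DPM-DC format reads NADH fluorescence rather than 340 nm absorbance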
A340 absorber: absorbance at 340 nm | 65,000 tested, under 10 active | compound absorbance at 340 nm, fold over control | fold change at 10 µM;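 active = at 10 µM dose, initial 340 nm absorbance at least 2 fold that of control wells; inactive = change under 2 fold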;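 also: initial absorbance extrapolated from kinetic A340 decline of NADH oxidation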
MK inhibit: inhibitors of Streptococcus pneumoniae mevalonate kinase; purified MK, PK/LDH-coupled NADH absorbance 340 nm; inhibition, % at 10 µM; 65,000 compounds, 0.48% hits; AID 555;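 active = ranked among the strongest by inhibition in the single 10 µM screen, a fixed top-ranked set picked for dose follow-up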
DPM-DC inhibit: S. pneumoniae DPM-DC inhibition. 65,000 compounds, 0.49% hits. calls only at 10 µM. purified DPM-DC, PK/LDH coupled NADH fluorescence;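 active = the 320 compounds with the highest percent inhibition in the single-dose primary screen, excluding strongly autofluorescent ones, cut at about 32% in these data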;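 also: kinetic rate of NADH fluorescence loss reporting ADP formed by the decarboxylase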
Hits are given with their value; [ ] = another dose, or the depositor's remark.

COc1ccc(-c2c3c(nc4sc(C(=O)Nc5cc(C)on5)c(N)c24)CCC3)cc1 was read as Autofluor 339 2.65, Spn PMK inh inactive, NADH coupling inactive, A340 absorber inactive, MK inhibit inactive and DPM-DC inhibit active.
For NC(=O)c1oc2ccc(Cl)cc2c1NC(=O)CN1CCOCC1 the results were Autofluor 339 inactive, Spn PMK inh inactive, NADH coupling inactive, A340 absorber inactive, MK inhibit inactive and DPM-DC inhibit inactive.
Screening COc1ccccc1NS(=O)(=O)c1cccc2cccnc12 returned Autofluor 339 inactive, Spn PMK inh inactive, NADH coupling inactive, A340 absorber inactive, MK inhibit 51 and DPM-DC inhibit inactive.
`CCC(C)(C)n1nnnc1C(C(C)C)N1CCSCC1` (stereo not given) gave Autofluor 339 inactive, Spn PMK inh inactive, NADH coupling inactive, A340 absorber inactive, MK inhibit inactive and DPM-DC inhibit inactive.
Screening c1cnc2c(SCc3ccc(-c4nnco4)cc3)cccc2c1 returned Autofluor 339 3.3, Spn PMK inh inactive, NADH coupling inactive, A340 absorber inactive and MK inhibit inactive.
`C=CCn1c(NC(=O)c2ccc(Br)o2)c(C(=O)OCC)sc1=S` gave Autofluor 339 inactive, Spn PMK inh inactive, NADH coupling inactive, A340 absorber inactive, MK inhibit inactive and DPM-DC inhibit inactive.
For Cc1ccc(S(=O)(=O)c2cc3c(=O)n4ccccc4nc3n(Cc3ccco3)c2=N)cc1C the results were Autofluor 339 3.5, Spn PMK inh inactive, NADH coupling inactive, A340 absorber inactive and MK inhibit inactive.
Screening O=C(NCc1ccco1)c1cnn2c(C(F)F)cc(-c3ccccc3)nc12 returned Autofluor 339 2.1, Spn PMK inh inactive, NADH coupling inactive, A340 absorber inactive, MK inhibit inactive and DPM-DC inhibit inactive.
For Cc1cc(=O)oc(C)c1C(=O)n1nc(C)c2c1C[C@@H]1[C@H]2C1(C)C the results were Autofluor 339 inactive, Spn PMK inh inactive, NADH coupling inactive, A340 absorber inactive, MK inhibit inactive and DPM-DC inhibit inactive.
For NCCCCCNC(=O)/C=N\O the results were Autofluor 339 inactive, Spn PMK inh inactive, NADH coupling inactive, A340 absorber inactive, MK inhibit inactive and DPM-DC inhibit inactive.
For Cc1ccc(-c2nc3cc(C)ccc3o2)cc1 the results were Autofluor 339 inactive, Spn PMK inh inactive, NADH coupling inactive, A340 absorber inactive, MK inhibit inactive and DPM-DC inhibit inactive.
`O=C(NC1CCCc2ccccc21)C1CCN(c2c3c(nc4ncnn24)CCC3)CC1` (stereo not given) gave Autofluor 339 4.7, Spn PMK inh inactive, NADH coupling inactive, A340 absorber inactive and MK inhibit inactive.
Screening Cc1ccc(S(=O)(=O)c2cc3c(=O)n4cccc(C)c4nc3n(CC3CCCO3)c2=N)cc1 (stereo not given) returned Autofluor 339 inactive, Spn PMK inh inactive, NADH coupling inactive, A340 absorber inactive, MK inhibit inactive and DPM-DC inhibit inactive.
Screening Cc1ccccc1-n1c(SCc2c(C)noc2C)nnc1-c1c[nH]c2ccccc12 returned Autofluor 339 inactive, Spn PMK inh inactive, NADH coupling inactive, A340 absorber inactive, MK inhibit inactive and DPM-DC inhibit inactive.
`CCc1cc2c(-c3ccccc3)cc(=O)oc2c(CN2CCOCC2)c1O` gave Autofluor 339 2.5, Spn PMK inh inactive, NADH coupling inactive, A340 absorber inactive, MK inhibit inactive and DPM-DC inhibit inactive.
`COc1ccccc1NC(=O)c1nc[nH]c1C(=O)Nc1ccccc1OC` gave Autofluor 339 2.3, Spn PMK inh inactive, NADH coupling inactive, A340 absorber inactive, MK inhibit inactive and DPM-DC inhibit inactive.
O=C(CN1CCCC1)N1CCCc2c1c(=O)oc1ccc(OCc3ccccc3)cc21 was read as Autofluor 339 3, Spn PMK inh inactive, NADH coupling inactive, A340 absorber inactive, MK inhibit inactive and DPM-DC inhibit active.
Screening CN1CCCN(C(=O)Cc2c(Cl)cccc2Cl)c2nc3ccccc3nc21 returned Autofluor 339 inactive, Spn PMK inh inactive, NADH coupling inactive, A340 absorber inactive, MK inhibit inactive and DPM-DC inhibit inactive.
`CC1=C(C(=O)Nc2ccccc2C)C(c2ccc(C)o2)N2C(=O)CSC2=N1` (stereo not given) gave Autofluor 339 inactive, Spn PMK inh inactive, NADH coupling inactive, A340 absorber inactive, MK inhibit inactive and DPM-DC inhibit inactive.
Cc1cc(C)c2cc(C#N)c(N3CCCC3)nc2c1 was read as Autofluor 339 2.2, Spn PMK inh inactive, NADH coupling inactive, A340 absorber inactive, MK inhibit inactive and DPM-DC inhibit inactive.
For CC(NC(=O)OCc1ccccc1)C(=O)NCC1CCCO1 (stereo not given) the results were Autofluor 339 inactive, Spn PMK inh inactive, NADH coupling inactive, A340 absorber inactive, MK inhibit inactive and DPM-DC inhibit inactive.
Screening CCOC(=O)c1nn(-c2ccccc2)c(C(=O)OCC)c1N returned Autofluor 339 3.8, Spn PMK inh inactive, NADH coupling inactive, A340 absorber inactive and MK inhibit inactive.
COC(=O)C1(S(=O)(=O)c2ccc(C)cc2)CCOCC1 was read as Autofluor 339 inactive, Spn PMK inh inactive, NADH coupling inactive, A340 absorber inactive, MK inhibit inactive and DPM-DC inhibit inactive.
For N#Cc1c(N)sc(=S)c2c1CCN(Cc1ccccc1)C2 the results were Autofluor 339 4.3, Spn PMK inh 29, NADH coupling inactive, A340 absorber inactive and MK inhibit inactive.
Screening C=CCn1c(NC(=O)c2ccccc2)c(C#N)c2nc3ccccc3nc21 returned Autofluor 339 2.1, Spn PMK inh inactive, NADH coupling inactive, A340 absorber inactive and MK inhibit inactive.
For CCCCCn1c(=NC(C)=O)c(C#N)cc2c(=O)n3ccccc3nc21 the results were Autofluor 339 3.6, Spn PMK inh inactive, NADH coupling inactive, A340 absorber inactive and MK inhibit inactive.
`Cc1onc(-c2ccccc2Cl)c1C(=O)N1CCN=C1SCc1cccnc1` gave Autofluor 339 inactive, Spn PMK inh inactive, NADH coupling inactive, A340 absorber inactive, MK inhibit inactive and DPM-DC inhibit inactive.
For COc1ccccc1C(=O)NCCc1nc2ccccc2[nH]1 the results were Autofluor 339 inactive, Spn PMK inh inactive, NADH coupling inactive, A340 absorber inactive, MK inhibit inactive and DPM-DC inhibit inactive.
`CN1CCc2c(n(CC(O)CN3C(=O)c4ccccc4S3(=O)=O)c3ccccc23)C1=O` (stereo not given) gave Autofluor 339 inactive, Spn PMK inh inactive, NADH coupling inactive, A340 absorber inactive, MK inhibit inactive and DPM-DC inhibit inactive.
Screening CC(C)Cc1cc(-c2ccco2)c(C#N)c(N)n1 returned Autofluor 339 2.2, Spn PMK inh inactive, NADH coupling inactive, A340 absorber inactive and MK inhibit inactive.

Compound activity deposited in PubChem BioAssay by SRMLSC.
